MCL1 BIM primary – inhibitors of MCL1 binding to BIM-BH3, primary screen, biochemical, fluorescence polarization; GST-MCL1 / FITC-Bim-BH3 fluorescence polarization; hit rate 0.68% among 320,000; inhibition, % at 10.9 µM;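 active means inhibition above the mean inhibition of all tested compounds plus 3 SD, set per campaign, cut at about 40% in these data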;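 further: 0% = DMSO wells and 100% = unlabeled Bim-BH3 peptide control; higher means more loss of mP so more displacement of Bim peptide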
Target sequence (Q07820 whole entry, looked up): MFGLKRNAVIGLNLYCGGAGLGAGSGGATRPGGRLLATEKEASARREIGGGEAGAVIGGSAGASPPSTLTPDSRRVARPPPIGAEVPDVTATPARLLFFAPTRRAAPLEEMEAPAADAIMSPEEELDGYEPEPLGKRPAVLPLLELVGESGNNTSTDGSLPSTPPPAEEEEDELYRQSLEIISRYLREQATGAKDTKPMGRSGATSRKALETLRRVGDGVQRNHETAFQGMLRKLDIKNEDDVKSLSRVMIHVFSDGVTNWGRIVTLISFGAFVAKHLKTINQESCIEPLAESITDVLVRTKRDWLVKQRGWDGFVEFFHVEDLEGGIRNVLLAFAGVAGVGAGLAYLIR
Mcl1 Noxa PPI – Mcl-1/Noxa binding inhibitors, primary screen, biochemical, TR-FRET, 1536-well | Induced myeloid leukemia cell differentiation protein Mcl-1 (Homo sapiens), Q07820 | TR-FRET Mcl-1/Noxa peptide binding, 2 h | inhibition, % at 21.7 µM | hit rate 1.5% among 220,000;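 active means compounds that cut the protein-peptide binding signal by more than 50% relative to plate controls in a single-dose test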;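 further: His-tagged Mcl-1 with rhodamine Noxa BH3 peptide and terbium anti-His antibody; 0% = Mcl-1 plus Noxa peptide wells and 100% = peptide-only wells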
Mcl1-Bid inh – Mcl-1/Bid binding inhibitors, primary screen, biochemical, TR-FRET, 1536-well; Induced myeloid leukemia cell differentiation protein Mcl-1 (Homo sapiens), Q07820; TR-FRET Mcl-1/Bid-Dy647 peptide binding; inhibition, % at 21.7 µM; hit rate 0.97% among 220,000;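 active means compounds that cut the binding signal by more than half at the single screening dose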;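 further: His-tagged Mcl-1 with europium anti-His antibody binding Bid BH3 peptide; 0% = Mcl-1 plus peptide wells and 100% = peptide-only wells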
Mcl-1 Bim block – inhibitors of Bim peptide binding to Mcl-1, primary screen, biochemical, bead-based flow cytometry, multiplex; inhibition, % at 10 µM; Induced myeloid leukemia cell differentiation protein Mcl-1 (Homo sapiens), Q07820; AID 1009, 2008; Bim peptide-Mcl-1 binding; hit rate 0.1% among 190,000; in the data active means inhibition above about 40%;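 further: 0% = no compound tracer wells and 100% = peptide blocker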
An asterisk follows results filed as active; . = no result given. Sampled rows, rich in hits. Any-hit rate of the full collection: about 2%.

SMILES | MCL1 BIM primary | Mcl1 Noxa PPI | Mcl1-Bid inh | Mcl-1 Bim block
O=P(O)(O)C#Cc1ccccc1 | . | 12 | 96* | -4
CCOP(=O)(OCC)C(O)c1ccc(N(C)C)cc1 (stereo unspecified) | 8 | -2 | 58* | .
O=C1c2ccccc2C(=O)N1Cc1nc2ccccc2c(=O)n1-c1cccnc1 | 0 | 40 | 73* | -1
C[C@]12CC[C@@H]3c4ccc(O)c(O)c4CC[C@H]3[C@@H]1CC[C@@H]2O | 14 | 64* | -76 | 4
CC1Oc2cc3c(-c4c(O)cc(O)c5c(O)c6c(cc45)OC(C)C(C)C6=O)c(O)cc(O)c3c(O)c2C(=O)C1C (stereo unspecified) | 21 | 103* | 42 | .
COc1ccc(CCNC(=O)COC(=O)Cc2ccccc2)cc1 | -27 | 7 | 78* | -7
O=C1/C(=C\c2ccc(Cl)c(Cl)c2)N2CCC1CC2 | 4 | 10 | 54* | .
O=C1c2ccccc2C(=O)N1Cc1nc2ccccc2c(=O)n1-c1ccc(Br)cn1 | -1 | -18 | -15 | 2
COC(=O)c1c(C)[nH]c(C(=O)C(C)[N+]23CCN(CC2)CC3)c1C (stereo unspecified) | 6 | -2 | 74* | 0
COc1ccc(CN2C(=O)NC(=O)/C(=C/c3ccc([N+](=O)[O-])o3)C2=O)cc1 | . | 95* | 34 | 1
O=C(c1c[nH]c2ccc(S(=O)(=O)N3CCOCC3)cc2c1=O)N1CCC2(CC1)OCCO2 | 1 | 7 | -3 | -1
CC(=O)O[C@H]1[C@H]2O[C@]23[C@@H]2CC[C@]4(O)C[C@@H](O)CC[C@]4(C)C2CC[C@]3(C)[C@H]1c1ccc(=O)oc1 (stereo partly specified) | 7 | . | . | .
CC(C)c1ccc(-n2c(O)c(C=NC(CCS(C)=O)C(=O)O)c(=O)[nH]c2=S)cc1 (stereo unspecified) | -7 | 0 | -31 | .
CN1CCCCC1c1ccc(-c2cccnc2)nc1 (stereo unspecified) | 0 | 21 | 70* | 3
O=C1Nc2ccccc2C1Cc1nc2ccccc2c(=O)n1-c1ccccc1 (stereo unspecified) | -1 | 27 | 54* | .
c1cncc(C2CCCCN2)c1 (stereo unspecified) | 18 | 14 | 61* | .
CCOP(=O)(OCC)C(O)c1ccc(Br)cc1 (stereo unspecified) | -6 | 18 | 5 | -6
CN(C)c1ccc(/C=C/C=C2/C(=O)NC(=O)N(c3ccccc3)C2=O)cc1 | . | 58* | 52* | 1
C[C@]12CCC(=O)C[C@H]1CC[C@@H]1[C@@H]2CC[C@]2(C)[C@@H](O)CC[C@@H]12 | 3 | . | . | .
Cc1cc(OC(=O)N(C)C)nc(-c2ccc(C)c(Cl)c2)n1 | -1 | -10 | -8 | .
CN1CCN(c2cccc3c2C(=O)c2ccccc2C3=O)CC1 | . | 47 | -8 | -6
COCCCNC(=O)c1c(N)n(Cc2ccco2)c2nc3ccccc3nc12 | 54* | 55* | -81 | .
CCCCCCn1c(O)c(C=NCCN2CCOCC2)c(=O)[nH]c1=O | -16 | 25 | 99* | -1
CCCNC(=O)N1[C@H]2CC[C@@H]1C(C(=O)OC)=C(c1cccc(C#N)c1)C2 | -10 | . | . | .
N#Cc1ccc(NC(=O)CN2C(=O)NC3(CCCCCCC3)C2=O)cc1Cl | -6 | . | . | .
SMILES | MCL1 BIM primary | Mcl1 Noxa PPI | Mcl1-Bid inh | Mcl-1 Bim block
COc1cc(O)c(C(=O)O)c(-c2cc(O)c(O)cc2C)c1 | 28 | 93* | -36 | .
CCN(CC(=O)Nc1ccc(NC(C)=O)cc1)C(=O)CSC(c1ccccc1)c1ccccc1 | 3 | . | . | .
CCN1C(=O)/C(=C\c2ccc([N+](=O)[O-])s2)C(=O)NC1=S | . | 94* | 32 | 2
CCCNC(=O)c1c(N)n(Cc2ccc3c(c2)OCO3)c2nc3ccccc3nc12 | 12 | 56* | -22 | 1
CCOc1cc(C=C2C(=O)NC(=O)NC2=O)ccc1OS(=O)(=O)c1ccccc1 | 9 | 60* | -2 | -1
CCC(C)n1c(O)c(C=Nc2cccc(C(F)(F)F)c2)c(=O)[nH]c1=S (stereo unspecified) | -9 | -2 | -30 | -5
Cc1ccc(-c2nc(CS(=O)CC(=O)N3CCC4(CC3)OCCO4)c(C)o2)cc1 (stereo unspecified) | -2 | -22 | 85* | 2
CCCCOc1ccc(CC2C(=O)N(C)C(=O)N(C)C2=O)cc1 | -8 | 26 | 72* | -2
C=CCC1(CN2CCCCCC2=O)C(=O)NC(=O)NC1=O | 8 | -12 | 61* | 1
CN1C2c3ccccc3C3C4c5ccccc5C(C31)C(C2[N+](=O)[O-])N4C (stereo unspecified) | -4 | -9 | -17 | .
